From PubChem BioAssay AID2718 (Broad Institute, 2010)
Out of some 320,000 compounds screened, about 480 (0.15%) were called active. Inconclusive results (about 1%) are left out. For the sample, actives were picked, then their nearest neighbours and some compounds at random. Unmarked numbers belong to inactive results. Rule as the data show it: active = inhibition above about 26% (passing the limit was not always enough); inconclusive = no clear call, values can overlap the other calls.

What follows are molecules tested against Histone deacetylase 3 (Homo sapiens) (UniProt O15379) (assay: HDAC3 deacetylase inhibitors, primary screen, biochemical, fluorescence, cell-free homogeneous (AID 2718)). Details: recombinant HDAC3, fluorogenic peptide/trypsin coupled, at 8.3 µM, stronger effect = higher value.
Sequence of Histone deacetylase 3 (Homo sapiens) (O15379 whole entry, looked up): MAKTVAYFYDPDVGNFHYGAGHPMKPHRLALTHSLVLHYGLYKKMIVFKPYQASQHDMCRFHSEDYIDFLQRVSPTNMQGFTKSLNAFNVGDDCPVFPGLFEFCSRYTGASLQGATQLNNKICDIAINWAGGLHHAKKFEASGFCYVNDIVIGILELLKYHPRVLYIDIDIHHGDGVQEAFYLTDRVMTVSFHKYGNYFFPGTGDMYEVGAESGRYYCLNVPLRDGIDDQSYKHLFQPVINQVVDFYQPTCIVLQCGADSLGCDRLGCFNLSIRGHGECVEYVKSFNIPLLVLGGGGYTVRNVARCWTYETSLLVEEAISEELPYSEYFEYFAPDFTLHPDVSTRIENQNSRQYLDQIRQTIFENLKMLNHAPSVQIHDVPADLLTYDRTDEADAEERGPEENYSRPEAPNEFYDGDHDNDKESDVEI

| Compound | inhibition |
| --- | --- |
| CN(C(=O)c1ccccc1)c1nccnc1C#N | 2.83% |
| CC(=O)c1cccc(OCC(=O)OCC(=O)Nc2cc(S(=O)(=O)N3CCCCC3)ccc2C)c1 | 0.557% |
| Cc1ccc(C)c(NC(=O)c2cc(-c3cc(C)cc(C)c3O)n[nH]2)c1 | -1.79% |
| CCCc1cc(=O)[nH]c(SCC(=O)Nc2ccc(S(=O)(=O)N3CCCC3)cc2)n1 | 4.11% |
| Cc1ccc(/C=N/NC(=O)C(NC(=O)c2ccccc2)c2n[nH]c(=O)c3ccccc23)cc1 (centres undefined) | 15% |
| CCN1N=C(c2ccccc2)CCC1=O | -1.92% |
| CC(OC(=O)c1cc2ccccc2[nH]1)C(=O)N(C)c1ccccc1 (centres undefined) | -8.32% |
| N=c1c2c3c(sc2ncn1N)CCCC3 | 9.19% |
| CN1CCN(S(=O)(=O)c2cccc(C(=O)O)c2)CC1 | -5.01% |
| COc1ccc(CC(NC(C)=O)C(=O)N2CCN(C(=O)Nc3cccc(Cl)c3)CC2)cc1OC (centres undefined) | 1.26% |
| N=c1c2c3c(sc2ncn1N)CCCCC3 | -7.57% |
| CCOC(=O)C1CCN(CCC(=O)Nc2cccc(C)c2)CC1 | 1.84% |
| COCCN(CCOC)S(=O)(=O)NC[C@H]1O[C@@H](n2cnc3c(N)ncnc32)[C@H](O)[C@@H]1O | -1.58% |
| O=C(CN1CCN(C(=S)NC2CCCC2)CC1)Nc1ccc(Oc2ccccc2)cc1 | -5.51% |
| CCC(=O)c1ccc(OCC(=O)Nc2ccc(N3CCCCC3)cc2)cc1 | -1.33% |
| COc1ccc(CCNC(=O)CN2C(=O)COc3ccc(S(=O)(=O)N4CCCC4)cc32)cc1OC | -4.05% |
| O=C(NC(=S)NC1CCSC1=O)c1ccccc1F (centres undefined) | -7.58% |
| O=C(NCc1ccc2c(c1)OCO2)c1c(-c2ccsc2)sc2ccccc12 | 4.88% |
| COc1ccc(OCC(=O)Nc2ccc(N3CCC(C)CC3)cc2)cc1 | 5.48% |
| COc1cc(NC(=O)c2[nH]cnc2C(N)=O)cc(C(=O)Nc2cccc(C(F)(F)F)c2)c1 | -8.89% |
| CC(C)(C)NC(=O)NC(=O)COC(=O)C1c2ccccc2Oc2ccccc21 | -4.96% |
| COc1cc(NC(=O)COC(=O)c2cc(S(=O)(=O)N3CCOCC3)ccc2F)cc(OC)c1 | -6.13% |
| COCCCNC(=S)N(CCN(C)C)Cc1cc2cc3c(cc2[nH]c1=O)OCCO3 | 54.7% (active) |
| O=C1CCCC(O)=C1N=Nc1ccc2ncsc2c1 | -0.0778% |
| C=CCOc1ccc(/C=C2\SC(=S)N(CCC(=O)O)C2=O)cc1 | 6.13% |

| Compound | inhibition |
| --- | --- |
| CSc1cccc(NC(=S)N(C(C)C)C(C)c2ccccn2)c1 (centres undefined) | -0.0363% |
| CCOC(=O)C1=C(CC)Nc2ccccc2N=C1N | 5.45% |
| CNC(=O)NC(=O)C(OC(=O)c1cccc(S(=O)(=O)N2CCCCC2)c1)c1ccccc1 (centres undefined) | 30.1% (active) |
| CCN(CC)CCN(C(=O)c1cccc([N+](=O)[O-])c1)c1nc2ccc(OC)cc2s1 | -1.73% |
| O=C(O)C1C2C=CC(O2)C1C(=O)NCCc1cccc(Cl)c1 (centres undefined) | -6.57% |
| COc1ccc(NC(=O)N(C)C[C@H]2Oc3ccc(NC(=O)C4CC4)cc3C(=O)N([C@H](C)CO)C[C@@H]2C)cc1 | 2.07% |
| CCOC(=O)Cn1c(-c2cccnc2Cl)nc2ccccc21 | 2.13% |
| Cn1c(NC(=O)c2ccccc2)nc2ccccc21 | 9.99% |
| CCN(C(=O)CSc1nnnn1-c1ccc(OC)cc1)C1CCS(=O)(=O)C1 (centres undefined) | -1.21% |
| COC(=O)c1nc(NC(=O)c2ccccc2)n[nH]1 | 58.7% (active) |
| COC(=O)c1c(CCl)noc1C(=O)NC(C)C | -2.79% |
| O=C1N(c2ccccc2)C(=Nc2ccccc2)SC12CC2 | 1.18% |
| COc1ccc2nc3n(c(=O)c2c1)-c1ccc(Cl)cc1C(=O)NC3Cc1ccccc1 (centres undefined) | -1.2% |
| COc1cc(OC)cc(-c2cc3ccc(F)cc3cn2)c1 | 5.76% |
| COc1cccc(NC(=O)C2C(c3ccccc3)C2(Cl)Cl)c1 (centres undefined) | 10.8% |
| CCCCCCCCCCOC(=O)Cn1c(COc2cccc(OC)c2)[n+](C)c2ccccc21 | 17.1% |
| CSCCC(NC(=O)c1ccco1)C(=O)NCCc1ccc(F)cc1 (centres undefined) | -4.83% |
| O=C1N[C@@H](c2ccccc2)COC(=O)[C@H](Cc2ccc(F)cc2)C/C=C\C[C@@H]1CC(=O)N(CCO)Cc1ccccc1 | 8.45% |
| CCN(CC)S(=O)(=O)c1ccc2c3c(cccc13)C(=O)S2 | 3.45% |
| CN1C(=O)[C@H]2[C@@H](/C=C/c3ccccc3)N3C(=O)CN(Cc4ccc(-c5ccccc5)cc4)C(=O)[C@@]3(C)[C@H]2C1=O | 6.83% |
| CC1(c2ccccc2)NC(=O)N(CC(=O)N2CC(=O)Nc3ccccc32)C1=O (centres undefined) | -0.182% |
| COc1cc(/C=C/C(=O)OCC(=O)c2ccccc2)cc(OC)c1OC | -7.7% |
| COc1ccc(NC(=O)CNC(=O)Cn2ccc3ccccc3c2=O)c(OC)c1 | -0.211% |
| O=C(COc1ccc([N+](=O)[O-])cc1)Nc1ccc(N2CCCC2)cc1 | 54.5% (active) |
